From PubChem BioAssay
In the library only some 2.2% were active in any assay of this set; here they are far more common.
IEC-6 tox – cytotoxicity in IEC-6 intestinal epithelial cells, primary screen, cytotoxicity control for KLF5 inhibitor project, cell-based, luminescence; IEC-6 cytotoxicity, luminescence viability; inhibition, % at 5 µM; actives 0.78% (n = 290,000); AID 1825, 2009; in the data active = inhibition above about 22%;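 note: 0% = plate median of test compound wells and 100% = cytotoxic reference compound wells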
APP 5UTR inh – inhibitors of APP translation via 5'UTR reporter, primary screen, APP 5'UTR luciferase, SH-SY5Y cells | SH-SY5Y APP 5'UTR-luciferase reporter, luminescence | inhibition, % at 2 µM | actives 0.82% (n = 190,000) | AID 1285, 2008;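 active = inhibition above a set limit, derived from the sample mean plus 3 SD, cut at about 45% in these data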
Ba/F3 V617F tox – reduced viability of JAK2V617F-dependent Ba/F3 cells, primary screen, JAK2V617F inhibitor project, cell-based, Ba/F3 EpoR-JAK2V617F, luminescence | ATP luminescence | inhibition, % at 5.6 µM | actives 1.1% (n = 220,000) | AID 1446, 2008;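 active = inhibition above the campaign mean plus 3 SD over all tested compounds, cut at about 24% in these data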;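 note: cytokine-independent growth of Ba/F3 cells driven by EpoR plus mutant JAK2; 0% = DMSO-treated cells and 100% = JAK inhibitor I control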
BaF3 parental – parental Ba/F3 cell viability inhibition, counter-screen for JAK2V617F inhibitor project, murine pro-B, CellTiter-Glo luminescence; AID 1486, 2009; CellTiter-Glo ATP luminescence; inhibition, % at 5.6 µM; actives 1.1% (n = 220,000);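 active = inhibition above a per-campaign cutoff, the mean inhibition of all tested compounds plus 3 SD, cut at about 27% in these data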;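 note: 0% = DMSO wells and 100% = JAK Inhibitor I control wells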
KLF5 inhibitor – KLF5 expression inhibitors, primary screen, DLD-1 cells, luminescence. actives 0.23% (n = 290,000). AID 1700, 2009. inhibition, % at 5 µM. DLD-1 KLF5 promoter-luciferase reporter;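 active = inhibition above a per-plate limit of that plate's mean compound inhibition plus 3 SD, cut at about 60% in these data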;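 note: 0% = DMSO wells and 100% = LY294002 at 200 µM; higher means less KLF5 promoter-driven luciferase light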
aSyn 5UTR inh – MLPCN primary screen, SNCA 5' untranslated region. alpha-synuclein 5'UTR reporter, inhibitor activity. inhibition, % (tested at 7.5 µM). actives 0.82% (n = 300,000). AID 1813, 2009; in the data active = inhibition above about 60%;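 note: H4 neuroglioblastoma cells stably carrying SNCA 5'UTR luciferase fusion; 0% = DMSO wells and 100% = positive control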
An asterisk follows results filed as active; ? = inconclusive; nt = not tested or not shown.

SMILES	IEC-6 tox	APP 5UTR inh	Ba/F3 V617F tox	BaF3 parental	KLF5 inhibitor	aSyn 5UTR inh
Cn1ncc(Cl)c1C(=O)Nc1nc2ccc(Cl)cc2s1	-0.2	-98.9	-2.6	36.9*	-22.3	-198.3
COc1ccc(Cl)cc1NC(=O)CCc1nnc2ccc(N3CCC4(CC3)OCCO4)nn12	11.7	nt	nt	nt	2.5	-2.3
CCN(CC)Cc1cc2[nH]c3c4ccc(Cl)cc4ncc3c2cc1OC	8.4	nt	0.2	-5.7	-8.4	11.0
CC(=O)NC(c1ccc(C)cc1)c1cc([N+](=O)[O-])c2cccnc2c1O (stereo unspecified)	-4.2	6.0	-3.1	6.7	-37.1	55.2
O=c1oc2ccccc2cc1-c1cn2ccccc2n1	7.8	-31.9	12.8	12.7	-26.9	98.2*
CC(=O)Nc1cccc(C(=O)/C=C/c2ccc(/C=C/C(=O)c3cccc(NC(C)=O)c3)cc2)c1	-0.7	92.4*	1.0	5.8	5.3	-128.9
CCCCN1CN(Cc2ccco2)CNC1=S	1.2	15.1	1.9	4.9	-8.7	-1.5
Cc1ccc(C(CC(=O)N2CCCC2)c2ccccc2)c(O)c1 (stereo unspecified)	-2.3	nt	nt	nt	-14.9	-1.7
CC12CN(NC(=O)c3ccccc3F)C3(C#N)CC1CCC23C (stereo unspecified)	3.5	-6.7	4.6	90.0*	-3.8	-10.0
COc1cc2c(cc1OC)C(c1ccc(Br)cc1)NCC2 (stereo unspecified)	nt	nt	nt	nt	nt	63.3*
CC(C)C[C@H](NC(=O)c1nc[nH]c1C(=O)N1CCN(C(=O)OC(C)(C)C)CC1)C(=O)OC(C)(C)C	-4.0	51.7*	3.1	-2.6	31.0	-8.9
COc1ccc(OC)c(NC(=O)Cc2coc3ccc4ccccc4c23)c1	-4.5	68.5*	-3.4	4.4	-14.8	-1.5
O=C1N/C(=C/c2ccc(N3CCOCC3)o2)C(=O)N1c1cccc(Cl)c1	-1.6	75.7*	-1.3	-4.3	3.6	-38.8
CCOc1cc(/C=N/NC(=O)C2CC2)ccc1OC(C)C	-2.0	nt	nt	nt	-13.2	nt
O=C(Nc1ccc(Cl)c(Cl)c1)Nc1ccccc1C(=O)O	-10.2	-214.9	18.3	45.2*	-136.7	-7.6
COc1ccc(N(C)C(=O)C2CCN(S(=O)(=O)c3cccc4nonc34)CC2)cc1	3.3	nt	nt	nt	-24.8	13.7
CN1/C(=C/C(=O)CSc2ccccc2C(=O)O)C(C)(C)c2ccccc21	5.2	nt	0.7	6.0	-2.7	3.2
Cc1cccc(C(C(=O)NC2CCCCC2)N(Cc2cccnc2)C(=O)c2csnn2)c1 (stereo unspecified)	-2.7	nt	nt	nt	3.1	-6.3
Cc1cccc(NC(=S)N=Nc2c(O)n(C)c3ccc(S(=O)(=O)N4CCOCC4)cc23)c1	-3.0	65.8*	-7.2	-0.1	-5.8	83.4*
COc1ccc(Cn2c(SCc3ccc(C)cc3)nc3cc(OC)c(OC)cc3c2=N)cc1Cl	-2.9	-16.0	-2.0	1.8	-21.3	118.6*
N#Cc1c(-c2ccccc2)c(-c2ccccc2)nn(CC(=O)NNC(=O)Nc2ccccc2)c1=O	15.5	3.1	19.6	43.2*	23.7	-91.8
COc1ccc(-c2csc(NC(=S)NC(=O)/C=C/c3ccco3)n2)cc1OC	13.6	74.8*	3.0	3.2	-14.0	62.9*
O=C1NCCc2c1[nH]c1ccc([N+](=O)[O-])cc21	-2.6	-9.3	2.1	3.8	9.6	70.1*
O=C(CCS(=O)(=O)c1ccc(Br)cc1)N1CCCCCC1	-6.3	nt	nt	nt	-20.4	-18.3
CCCc1nc2oc3c(NCCCN(C)C)ncnc3c2c2c1CCCC2	-5.6	nt	68.4*	68.7*	-31.2	107.7*
SMILES	IEC-6 tox	APP 5UTR inh	Ba/F3 V617F tox	BaF3 parental	KLF5 inhibitor	aSyn 5UTR inh
CC[n+]1c(C)cc(C)n1-c1ccccc1	4.8	5.2	63.3*	64.6*	-20.6	-5.4
COc1cc(C2=NOC(C(=O)NCc3cccnc3)C2)cc(OC)c1OC (stereo unspecified)	-2.2	nt	nt	nt	-22.0	8.5
CCS(=O)(=O)N1CCC(C(=O)Nc2cc(C)ccc2O)CC1	3.3	nt	nt	nt	-12.9	-2.3
N/C(=N/O)c1ccccc1N1CCC(Cc2ccccc2)CC1	-7.9	-44.8	71.7*	68.7*	-5.0	10.2
CCC(CC)NC(=O)c1cc2c(C)nn(Cc3ccccc3Cl)c2s1	-2.3	1.9	-3.7	1.5	-16.4	70.5*
Cc1ccccc1/C=C/c1cc[n+](C)cc1	4.1	9.5	50.1*	58.5*	-5.1	-36.8
Cc1ccc(C(C)C)c(OCC(=O)Nc2ccc3c(c2)nc(CCN2CCCCC2)n3C)c1	6.2	nt	nt	nt	-14.0	110.3*
O=C1CCCN1c1ccc(S(=O)(=O)NCCOc2ccccc2)cc1	1.4	3.2	1.9	4.6	-9.2	-0.1
CCOC(=O)C1=NN(C(=O)c2cccc(Br)c2)C(O)(C(C)(C)C)C1 (stereo unspecified)	4.6	nt	-3.4	0.9	-35.4	104.7*
CN1/C(=C/C(=O)c2nc(S(C)(=O)=O)ncc2Cl)C(C)(C)c2ccccc21	-3.9	56.6*	87.5*	92.0*	-30.1	?
O=S(=O)(c1cc(Cl)ccc1Cl)N1CCc2ccccc21	7.6	nt	nt	nt	-32.9	-5.5
CCS(=O)(=O)N1CCCC(c2nc(-c3cccc(OC)c3)no2)C1 (stereo unspecified)	4.7	-24.9	-2.9	95.8*	-33.0	-102.3
CC(=O)c1ccc(NC(=O)C(C)OC(=O)c2ccc(NS(=O)(=O)c3ccc(F)c(F)c3)cc2)cc1 (stereo unspecified)	1.0	6.3	-4.1	2.4	-1.5	16.2
O=C(Nc1cccc(-c2cn3cccnc3n2)c1)c1ccco1	-1.0	13.7	-3.0	1.4	-14.1	-31.0
O=C(c1ccc(S(=O)(=O)Nc2cccc(C(F)(F)F)c2)cc1)N1CCN(c2ccccc2O)CC1	nt	nt	nt	nt	nt	13.8
N#Cc1ccc(-c2cn(-c3ccccc3)c3[n+]2CCCS3)cc1	-6.0	-7.8	-3.5	2.2	-21.6	3.4
COC(=O)COc1ccc(/C=N/NC(=O)c2ccc(N(Cc3ccccc3)S(C)(=O)=O)cc2)cc1	-1.1	-16.9	-0.1	0.0	-6.0	-2.5
c1ccc2c(c1)CCN(c1nc3cc4c(cc3s1)OCCO4)C2	14.6	-147.8	2.0	3.7	-4.8	75.1*
O=C(O)c1ccc(N/N=C/c2cn(Cc3ccc(F)cc3)c3ccccc23)cc1	8.9	nt	-1.0	-1.0	-33.0	-68.9
O=C(O)c1ccc(N2CCCS2(=O)=O)cc1	-3.4	nt	nt	nt	16.5	-24.2
C=CCOc1nc(-c2ccccc2Cl)nc2ccccc12	1.0	nt	-0.7	1.6	-21.1	72.1*
COc1ccc(-c2cn3c(C)c(C(=O)Nc4cc(NC(C)=O)ccc4OC)sc3n2)cc1	20.9	24.5	48.7*	43.9*	42.0	-35.5
O=C(O)c1ccc(OCc2cn3ccccc3n2)cc1	8.1	nt	-3.5	-1.5	-13.3	-34.2
Cc1cc(NC(=O)CCC(=O)N(Cc2ccco2)C2(C(=O)NC3CCCCC3)CCN(C)CC2)no1	0.9	9.3	-0.2	89.0*	-16.7	17.0
